In PubChem BioAssay AID1851 (National Center for Advancing Translational Sciences (NCATS), 2009):
Several values for one entry are separate records, joined by “and”; a condition that tells them apart may be missing. Equal values may be shown once. Among all 16,000 compounds or so, about 5,800 (36%) were called active. Another 23% or so got no clear call; they are omitted. The call rests on the fitted dose curve; in most records, active means well fitted curve in the direction sought with a large enough effect; inconclusive means small, poorly fitted or top-dose-only effect, or effect the other way; inactive means no such curve, though single readings can be large or run the other way. Some of the results follow. A structure can be active in one record and inactive in another.

target: Cytochrome P450 2C19 (Homo sapiens) (UniProt P33261); assay: Cytochrome panel assay with activity outcomes; details: recombinant CYP, pro-luciferin dealkylation, luminescence, p450-cyp2c19; series mostly up to 57.1 µM; activity, negative = inhibition: at the top concentration
Sequence (P33261 whole entry, looked up): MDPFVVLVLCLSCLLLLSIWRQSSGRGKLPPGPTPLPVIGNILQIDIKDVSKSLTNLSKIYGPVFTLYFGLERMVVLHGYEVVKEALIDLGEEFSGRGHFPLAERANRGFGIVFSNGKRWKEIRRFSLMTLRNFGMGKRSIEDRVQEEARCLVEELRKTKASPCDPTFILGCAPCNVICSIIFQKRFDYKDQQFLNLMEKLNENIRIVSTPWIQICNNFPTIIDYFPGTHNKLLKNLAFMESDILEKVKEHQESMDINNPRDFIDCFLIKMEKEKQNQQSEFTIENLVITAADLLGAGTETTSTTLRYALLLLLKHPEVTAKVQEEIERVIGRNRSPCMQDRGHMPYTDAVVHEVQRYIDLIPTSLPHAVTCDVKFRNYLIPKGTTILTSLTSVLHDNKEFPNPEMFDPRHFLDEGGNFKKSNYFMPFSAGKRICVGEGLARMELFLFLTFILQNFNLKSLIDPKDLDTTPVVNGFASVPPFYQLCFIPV
On the % scale 0 is the no-effect control and ±100 the full control effect.

Row | Structure (SMILES) | AC50 | activity, negative = inhibition
1 | O=C(CSc1nnc2c(n1)[nH]c1ccc(F)cc12)OCc1ccccc1 | 0.398 µM (active) | 
2 | CC(C)[C@H](N)c1nnc(SCc2ccc(Cl)cc2)o1 | 0.178 µM (active) | 
3 | CS(=O)(=O)N1CCC2(CC1)CN(C(=O)Nc1cccc(C#N)c1)C2 |  | -28.2% (inactive)
4 | CCOC(=O)C1CCCN(C(=O)CCn2nc(-c3ccccc3)ccc2=O)C1 (centres undefined) |  | -29% (inactive)
5 | CN1CCC2(CC1)C1CN(C)CC=C1C(C#N)=C(N)C2(C#N)C#N (centres undefined) |  | -23.1% (inactive)
6 | CN(C)c1ccccc1CN1CCCN(Cc2ccccc2N(C)C)C1c1ccncc1 |  | -28.5% [at 11.4 µM] (inactive)
7 | CCCCOc1cc(C(=O)NCCN(CC)CC)c2ccccc2n1 |  | -23.7% [at 25.6 µM] (inactive)
8 | COc1cc(OC)c(C(=O)CCCCN2CCC3(CC2)NC(=O)NC3=O)cc1NS(=O)(=O)c1ccc(C(F)(F)F)cc1 |  | 25.1% (inactive)
9 | CN(Cc1ccco1)c1nc(-c2ccc3c(c2)OCO3)nc2ccccc12 | 7.94 µM (active) | 
10 | O=C(c1cccs1)n1nc(-c2ccc(Cl)cc2)nc1NCc1ccco1 | 14.1 µM (active) | 
11 | Oc1ccc(Cc2nccc3cc(O)c(O)cc23)cc1O |  | -17.6% [at 11.4 µM] (inactive)
12 | C1CCc2c(nc3nnnn3c2NC2CCCC2)C1 |  | -8.75% (inactive)
13 | CN1CCN(c2ncc3nc(-c4cc(F)cc(F)c4)c(=O)n(CCc4ccccc4)c3n2)CC1 |  | -7.74% (inactive)
14 | COc1ccccc1CCn1c(=O)c(-c2cc(F)cc(F)c2)nc2cncnc21 | 1.58 µM (active) | 
15 | O=C(N/N=C\c1ccc(Sc2ccccn2)o1)c1cccc(Br)c1 | 2.51 µM (active) | 
16 | Cc1ccc(-[n+]2cc(=O)o[nH]2)cc1 |  | -19.9% [at 11.4 µM] (inactive)
17 | Cc1ccc2oc(-c3cccc(NC(=S)NC(=O)/C=C/c4ccco4)c3)nc2c1 | 6.31 µM (active) | 
18 | CCOC(=O)c1c(NC(=S)NC(=O)c2cnn(CC)c2)sc2c1CCC(C)C2 (centres undefined) |  | -22% (inactive)
19 | CC(C)c1ccc(N2C(=O)CC(Sc3nc4ccccc4o3)C2=O)cc1 (centres undefined) | 1.78 µM (active) | 
20 | Cc1cccc(CNc2ncncc2-c2cccc(C#N)c2)c1 | 3.98 µM (active) | 
21 | NCC(=O)Nc1ccc(Cl)cc1C(=O)c1ccc[nH]1 |  | -10.9% [at 11.4 µM] (inactive)
22 | CC(Sc1ccc2c(c1)OCCO2)C(=O)Nc1ncc(Cl)cc1Cl (centres undefined) | 2.82 µM (active) | 
23 | O=C1CCCC=C1[C@@H](O)COCc1ccccc1 |  | -32.2% [at 11.4 µM] (inactive)
24 | O=C(O)/C=C\C(=O)Nc1cccc2c1-c1ccccc1C2=O |  | 28.6% [at 11.4 µM] (inactive)

Row | Structure (SMILES) | AC50 | activity, negative = inhibition
25 | CC(C)=CCC/C(C)=C/CO/N=C1/[C@H]2O[C@@H]2[C@@H](O)[C@H]2[C@H]1CCn1c(=O)n(-c3ccccc3)c(=O)n12 |  | 18.2% [at 11.4 µM] (inactive)
26 | O=C(OC(C(=O)O)C(OC(=O)c1ccccc1)C(=O)NCc1ccccc1)c1ccccc1 (centres undefined) |  | 1.03% (inactive)
27 | COc1ccc(NC(=O)CC2C(=O)N(c3cccc(OC)c3)C(=O)N2C2CCCCC2)cc1 (centres undefined) | 8.91 µM (active) | 
28 | N[C@@H](C(=O)O)c1ccc(O)c(C(=O)O)c1 |  | -11.4% (inactive)
29 | O=C1CC(c2ccc3c(c2)OCO3)Sc2nc3ccccc3n21 (centres undefined) | 2 µM (active) | 
30 | Cc1ccc(C)c(NC(=O)C2C3CCCC2C3c2ccccc2)c1 (centres undefined) |  | -1.2% (inactive)
31 | O=C(Nc1ccccc1)OCc1cc(-c2ccc(Cl)cc2)on1 | 2 µM (active) | 
32 | O=C(c1csnn1)N1CCC2(CCN(Cc3nccs3)CC2)CC1 |  | 5.37% (inactive)
33 | O=c1cnc2cnc(N3CCOCC3)nc2n1CCc1ccccc1 | 0.1 µM (active) | 
34 | COC(=O)c1[nH]c2cc(OC)ccc2c1NC(=O)CCN1CCSCC1 |  | -20.9% (inactive)
35 | CN(Cc1ccccc1)S(=O)(=O)c1ccc(OCC(=O)N2CCOCC2)cc1 |  | -58.2% (inactive)
36 | O=S(=O)(c1ccccc1)N1CCC2(CC1)CN(C(c1ccccc1)c1ccccc1)C2 |  | -6.26% (inactive)
37 | C=CCn1c(SCC(=O)Nc2c(C)n(C)n(-c3ccccc3)c2=O)nc2sc(C)c(-c3ccccc3)c2c1=O | 15.8 µM (active) | 
38 | N#CCCn1c(=O)c(-c2cccs2)nc2cnc(Nc3ccccc3)nc21 |  | 2.63% (inactive)
39 | c1ccc(C[C@@H](Nc2cccnc2)c2ccccc2)cc1 | 1 µM (active) | 
40 | COc1cc(C2C(C#N)=C(N)N(Nc3ccccc3)C3=C2C(=O)CC(C)(C)C3)ccc1OCc1cccc(F)c1 (centres undefined) | 7.08 µM (active) | 
41 | CCc1nc(SCC(=O)NCCc2ccccc2)c2oc3ccccc3c2n1 | 0.562 µM (active) | 
42 | N#C[C@H](c1ccccc1)N1CCCN([C@@H](C#N)c2ccccc2)C1c1ccccc1O (some centres undefined) | 0.251 µM (active) | 
43 | COc1cccc(-c2cc(NCc3cccnc3)ncn2)c1 | 10 µM (active) | 
44 | CCCCCC(=O)N1CCCC(c2nc(-c3ccc(OC)cc3)no2)C1 (centres undefined) | 7.08 µM (active) | 
45 | COc1ccc(NC(=O)N2CC3(CCN(C(=O)c4cccn4C)CC3)C2)cc1 |  | 2.63% (inactive)
46 | COc1ccc(NC(=O)C2c3cc(OC)c(OC)cc3C(=O)N(C)C2c2cccnc2)cc1OC (centres undefined) |  | -13.1% (inactive)
47 | C=CC(=O)NC(NC(=O)C=C)c1ccc(Br)cc1 | 15.8 µM (active) | 
48 | Cc1ccc(C(=O)O/N=C/c2c(Cl)n(C)c3ccccc23)cc1 |  | -9.13% (inactive)

Row | Structure (SMILES) | AC50 | activity, negative = inhibition
49 | CCOc1ccc(-c2nn(-c3ccccc3)cc2/C=C2\SC(N)=NC2=O)cc1C | 11.2 µM (active) | 
50 | c1nc(NC2CCNCC2)c2cc(-c3ccoc3)ccc2n1 |  | -44.8% (inactive)
51 | CC1CCCN(C/C=C/c2ccccc2[N+](=O)[O-])C1 (centres undefined) | 8.91 µM (active) | 
52 | Nc1ccc(-c2ccc(Nc3cc(S(=O)(=O)O)c(N)c4c3C(=O)c3ccccc3C4=O)cc2)c(S(=O)(=O)O)c1 |  | -36% [at 11.4 µM] (inactive)
53 | CCOC(=O)CC(NC(=O)c1cccs1)c1ccc(OCC)cc1 (centres undefined) | 2.82 µM (active) | 
54 | COc1ccc(CNc2nc3ccccc3n2Cc2ccccc2)cc1OC | 7.94 µM (active) | 
55 | CC(=O)N1CCN(S(=O)(=O)c2ccccc2)C1c1ccccc1 (centres undefined) | 11.2 µM (active) | 
56 | CN(C)CCC[C@@]1(c2ccc(F)cc2)OCc2cc(C#N)ccc21 | inactive and 3.16 µM (active) | 
57 | OC1(c2ccc(OC(F)F)cc2)CSC(=Nc2cccnc2)N1C1CC1 (centres undefined) | 0.0794 µM (active) | 
58 | Cc1ccc(NC(=O)CCc2ccc(S(=O)(=O)NC3CCCCC3)cc2)cc1 | 15.8 µM (active) | 
59 | COc1cc(NS(C)(=O)=O)ccc1Nc1c2ccccc2nc2ccccc12 |  | -6.07% (inactive)
60 | COc1ccc(NC(=O)C23CC4CC(C2)CC(n2cnc(Br)n2)(C4)C3)c(C)c1 |  | -20.6% (inactive)
61 | COC(=O)CC[C@@H](C)[C@H]1CC[C@H]2[C@H]3CC[C@H]4C[C@@H]5CC[C@@]4(C)C3(O5)[C@@H](Br)[C@@H](Br)[C@@]12C |  | -31% [at 11.4 µM] (inactive)
62 | Cc1ccccc1-c1cncnc1Nc1ccccc1 | 3.16 µM (active) | 
63 | Cc1ccccc1/C=C\C1=NCCN1 |  | -25.7% (inactive)
64 | CCOC(=O)CC1C(=O)NCCN1S(=O)(=O)c1ccc(Cl)c(Cl)c1 (centres undefined) | 11.2 µM (active) | 
65 | CCCC[C@@H]1C[C@H]1C(NC(=O)c1ccco1)c1ccc(Cl)cc1 (some centres undefined) | 0.316 µM (active) | 
66 | CCOC(=O)C1C(=O)C=C(c2ccc(NS(C)(=O)=O)cc2)CC1c1ccco1 (centres undefined) | 14.1 µM (active) | 
67 | Nc1c(C(=O)NCc2ccccc2)sc2nc3c(cc12)C(=O)CCC3 |  | -22.7% (inactive)
68 | CCOC(=O)c1[nH]c(C)c(C(=O)OCC(=O)N2c3ccccc3CC2C)c1C (centres undefined) | 11.2 µM (active) | 
69 | C=CC[C@@H]1C=C[C@H](ON=C(C)C)[C@H](CO)O1 |  | -4.34% [at 11.4 µM] (inactive)
70 | O=C(O)[C@H](Cc1ccc(O)c([N+](=O)[O-])c1)N1C(=O)c2ccccc2C1=O |  | 26.2% [at 11.4 µM] (inactive)
71 | Cc1ccccc1-c1cc(-c2ccccc2O)on1 | 4.47 µM (active) | 
72 | COc1ccc(-c2nc(-c3ccccc3)c(-c3cc([N+](=O)[O-])ccc3C)[nH]2)cc1O | 8.91 µM (active) | 

Row | Structure (SMILES) | AC50 | activity, negative = inhibition
73 | COCC(=O)N1CCC2(CCCN(Cc3ccccc3)C2)CC1 |  | 22.8% (inactive)
74 | COc1ccccc1C(=O)N/C(=C/c1ccc(Br)cc1)C(=O)NCC(=O)O | 25.1 µM (active) | 
75 | Nc1nc(=O)c2[nH]cnc2n1O |  | -10.6% [at 11.4 µM] (inactive)
76 | Cc1nonc1NC(=O)N1CCCC1 |  | 32.4% (inactive)
77 | Cc1nc2c(C#N)c(C)[nH]n2c(=O)c1Cc1ccccc1 |  | -16.2% (inactive)
78 | Cn1cc(-c2nc3cnc(N4CCNCC4)nc3n(C3CC3)c2=O)c2ccccc21 | 20 µM (active) | 
79 | CO/N=C\[C@@H](NS(=O)(=O)c1ccc(C)cc1)[C@H](C)/C=C\CC(=O)OC | 3.16 µM (active) | 
80 | O=C(O)c1cc(-c2ccc(-c3ccc(-c4cc(C(=O)O)c5cc(Cl)ccc5n4)cc3)cc2)nc2ccc(Cl)cc12 |  | -23.2% [at 11.4 µM] (inactive)
81 | CC(=O)N1CCC2(CCN(Cc3ccccc3)CC2)CC1 |  | -14.9% (inactive)
82 | CC(=O)Nc1ccc(S(=O)(=O)c2ccc(N)cc2)cc1 | 15.8 µM (active) | 
83 | CCCc1cc2c(n1CCc1ccc(Cl)cc1)C(C)C1CN(C(=O)c3ccccc3)C(C)(C(=O)OC)C21 (centres undefined) | 6.31 µM (active) | 
84 | CC1=C/C(=N/O)C([C@H]2C=C(C)CC(C)(C)[C@@H]2O)C(C)(C)C1 (some centres undefined) | 1.58 µM (active) | 
85 | CCCC1(C)Nc2ccccc2-c2nc3ccccc3n21 (centres undefined) | 1.41 µM (active) | 
86 | COc1ccc(-c2nc3cnc(N4CCOCC4)nc3n(CCc3ccccc3)c2=O)cc1 |  | -39.4% (inactive)
87 | COc1ccc(CCNC(=O)CCCCCN2C(=O)c3ccccc3C2=O)cc1 | 2.51 µM (active) | 
88 | FC(F)(F)c1ccccc1-c1cncnc1Nc1ccccc1 | 7.94 µM (active) | 
89 | CN(C)C(=O)c1ccc(-c2ccc3ncnc(NCCN4CCOCC4)c3c2)cc1 | inactive | 
90 | COc1cc(OC)c(NC(=S)Nc2cccc(C(C)=O)c2)cc1Cl | 3.16 µM (active) | 
91 | O=C(O)COc1c(Cl)cc(Cl)c2cccnc12 |  | 26% [at 11.4 µM] (inactive)
92 | COc1ccccc1C(c1nnnn1C(C)(C)C)N1CCCc2ccccc21 (centres undefined) | 4.47 µM (active) | 
93 | C=CCOC(=O)C1=C(C)NC(SCC(=O)OCC)=C(C#N)C1c1ccc(C)cc1 (centres undefined) | 2.82 µM (active) | 
94 | O=S(=O)(Nc1ccc(Cc2ccncc2)cc1)c1ccc(Br)cc1 | 0.0224 µM (active) | 
